# Experimental data published in the supplement of paper PMC10849652.
# About 7,900 targets were measured; listed, in parts, are those with a hit and a random draw of the rest. About 0.6% of all pairs of compound and target were hits. Values without a mark were called inactive.
# Legend:
# Test in all cases: log2 fold change, soluble protein after heating vs DMSO (PISA); higher = thermal stabilisation; K562 cells, 10 uM, 30 min; active = over 0.2 and 3.5 SD of the protein, either way, in both replicates (recomputed)
# [1] = compound: C#Cc1cccc(Nc2ncnc3cc(OCCOC)c(OCCOC)cc23)c1 [erlotinib]
# Outline: (§1)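 Values are thermal stability changes relative to control samples and are taken from duplicates. They are stated as log2 fold changes. Before quantification by TMTpro 16plex LC-MS/MS with equalised channel sums, K562 cells at 2×10^6 cells/mL were treated with 10 μM compound for 30 min, heated in aliquots for 3 min across 48°C-58°C, pooled, extracted in PBS with 0.5% NP-40 at 4°C, and centrifuged at 21,000xg for 90 min to give the soluble supernatant.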
# [2] = compound: C/C(=N\NC(=O)C1=CC(=CC=C1)S(=O)(=O)N2CCOCC2)/C3=C(C=CC(=C3)Cl)O
# Outline: as §1
# [3] = compound: C1=CC(=C(C=C1Cl)C2=NC3=NC=CN=C3C(=N2)NC4=CC=NC=C4)F
# Outline: as §1
# [4] = compound: C1=CC(=CC=C1C2=NC3=C(N2)C=C(C=C3)C(=O)N)OC4=CC=C(C=C4)Cl
# Outline: as §1
# [5] = compound: C1=CC2=C(C=CC(=C2)/C=C\3/C(=O)NC(=NCC4=CC=CS4)S3)N=C1
# Outline: as §1
# [6] = compound: C1=CC2=NC=CN=C2C=C1/C=C/3\C(=O)NC(=O)S3
# Outline: as §1
# [7] = compound: C1=CC=C(C=C1)C2=NC(=C(N2)C3=CC=NC=C3)C4=CC(=C(C=C4)Cl)O
# Outline: as §1
# [8] = compound: C1=CC=C2C(=C1)C3=NNC4=CC=CC(=C43)C2=O
# Outline: as §1
# [9] = compound: C1CCN(C1)C(=O)NC2=CC=CC(=C2)NC3=NC=C(C(=N3)NCCC4=CN=CN4)Br
# Outline: as §1
# [10] = compound: C1CN(CCC1(CC2=CC=C(C=C2)Cl)N)C3=NC=NC4=C3C=CN4
# Outline: as §1
# Chain of UniProt O15243 (O15243 whole entry, looked up): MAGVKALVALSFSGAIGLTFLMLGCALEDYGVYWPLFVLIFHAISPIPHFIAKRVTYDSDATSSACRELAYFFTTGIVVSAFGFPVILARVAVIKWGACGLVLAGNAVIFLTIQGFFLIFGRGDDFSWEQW
# Chain of UniProt P52732 (P52732 whole entry, looked up): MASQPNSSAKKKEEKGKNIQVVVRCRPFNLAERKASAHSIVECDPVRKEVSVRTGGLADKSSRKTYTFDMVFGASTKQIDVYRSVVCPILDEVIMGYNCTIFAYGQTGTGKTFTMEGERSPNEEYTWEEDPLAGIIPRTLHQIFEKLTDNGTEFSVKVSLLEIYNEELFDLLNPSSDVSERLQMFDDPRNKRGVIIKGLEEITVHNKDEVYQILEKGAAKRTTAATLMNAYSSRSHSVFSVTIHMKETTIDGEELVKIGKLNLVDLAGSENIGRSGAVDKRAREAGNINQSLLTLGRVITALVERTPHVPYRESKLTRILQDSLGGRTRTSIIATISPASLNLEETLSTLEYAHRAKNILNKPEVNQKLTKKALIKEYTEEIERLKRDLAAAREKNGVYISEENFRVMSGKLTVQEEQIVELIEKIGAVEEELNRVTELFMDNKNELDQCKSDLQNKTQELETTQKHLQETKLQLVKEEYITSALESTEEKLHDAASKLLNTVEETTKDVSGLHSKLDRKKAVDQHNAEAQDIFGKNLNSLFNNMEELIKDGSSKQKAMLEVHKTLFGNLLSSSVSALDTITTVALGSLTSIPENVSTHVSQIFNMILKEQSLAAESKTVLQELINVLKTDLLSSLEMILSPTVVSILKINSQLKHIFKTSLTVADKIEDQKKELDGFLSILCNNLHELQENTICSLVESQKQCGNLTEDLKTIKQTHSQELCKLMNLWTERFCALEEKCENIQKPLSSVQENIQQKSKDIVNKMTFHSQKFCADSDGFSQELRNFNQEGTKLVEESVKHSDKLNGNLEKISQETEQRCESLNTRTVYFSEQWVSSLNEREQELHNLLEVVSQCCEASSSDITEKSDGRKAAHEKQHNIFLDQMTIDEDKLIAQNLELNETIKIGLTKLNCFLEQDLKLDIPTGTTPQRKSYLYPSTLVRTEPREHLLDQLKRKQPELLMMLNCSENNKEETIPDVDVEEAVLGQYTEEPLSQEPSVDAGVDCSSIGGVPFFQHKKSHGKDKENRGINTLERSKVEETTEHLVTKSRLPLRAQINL
# Chain of UniProt Q9UHB6 (Q9UHB6 whole entry, looked up): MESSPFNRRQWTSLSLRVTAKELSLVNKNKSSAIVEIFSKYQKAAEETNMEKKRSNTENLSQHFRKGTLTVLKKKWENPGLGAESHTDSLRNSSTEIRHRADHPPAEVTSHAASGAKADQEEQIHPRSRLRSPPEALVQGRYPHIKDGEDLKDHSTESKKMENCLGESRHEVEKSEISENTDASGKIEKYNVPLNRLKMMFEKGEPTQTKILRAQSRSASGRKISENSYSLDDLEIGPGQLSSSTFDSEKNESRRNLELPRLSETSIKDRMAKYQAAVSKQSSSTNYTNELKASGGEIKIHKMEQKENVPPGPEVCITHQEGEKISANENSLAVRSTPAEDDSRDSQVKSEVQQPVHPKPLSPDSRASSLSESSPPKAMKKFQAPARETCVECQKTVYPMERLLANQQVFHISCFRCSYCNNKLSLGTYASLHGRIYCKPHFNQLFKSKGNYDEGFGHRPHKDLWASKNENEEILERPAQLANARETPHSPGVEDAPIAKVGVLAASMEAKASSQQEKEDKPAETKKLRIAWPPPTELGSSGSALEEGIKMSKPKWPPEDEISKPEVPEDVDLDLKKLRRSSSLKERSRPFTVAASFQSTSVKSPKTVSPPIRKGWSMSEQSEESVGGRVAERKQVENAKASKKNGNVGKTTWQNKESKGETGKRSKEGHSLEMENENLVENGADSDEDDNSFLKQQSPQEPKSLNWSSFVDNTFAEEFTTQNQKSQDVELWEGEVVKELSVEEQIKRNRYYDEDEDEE
# Chain of UniProt P53778 (P53778 whole entry, looked up): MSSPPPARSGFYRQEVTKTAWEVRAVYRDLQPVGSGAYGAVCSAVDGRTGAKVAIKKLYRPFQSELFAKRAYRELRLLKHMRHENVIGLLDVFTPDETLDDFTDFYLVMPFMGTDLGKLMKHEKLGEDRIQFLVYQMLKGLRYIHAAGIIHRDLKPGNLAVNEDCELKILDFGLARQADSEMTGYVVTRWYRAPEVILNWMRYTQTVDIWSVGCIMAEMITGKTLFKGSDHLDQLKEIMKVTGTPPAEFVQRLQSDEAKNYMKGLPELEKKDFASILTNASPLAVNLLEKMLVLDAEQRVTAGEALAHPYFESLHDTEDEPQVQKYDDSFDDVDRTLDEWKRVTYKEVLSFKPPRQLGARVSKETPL
# Chain of UniProt Q14680 (Q14680 whole entry, looked up): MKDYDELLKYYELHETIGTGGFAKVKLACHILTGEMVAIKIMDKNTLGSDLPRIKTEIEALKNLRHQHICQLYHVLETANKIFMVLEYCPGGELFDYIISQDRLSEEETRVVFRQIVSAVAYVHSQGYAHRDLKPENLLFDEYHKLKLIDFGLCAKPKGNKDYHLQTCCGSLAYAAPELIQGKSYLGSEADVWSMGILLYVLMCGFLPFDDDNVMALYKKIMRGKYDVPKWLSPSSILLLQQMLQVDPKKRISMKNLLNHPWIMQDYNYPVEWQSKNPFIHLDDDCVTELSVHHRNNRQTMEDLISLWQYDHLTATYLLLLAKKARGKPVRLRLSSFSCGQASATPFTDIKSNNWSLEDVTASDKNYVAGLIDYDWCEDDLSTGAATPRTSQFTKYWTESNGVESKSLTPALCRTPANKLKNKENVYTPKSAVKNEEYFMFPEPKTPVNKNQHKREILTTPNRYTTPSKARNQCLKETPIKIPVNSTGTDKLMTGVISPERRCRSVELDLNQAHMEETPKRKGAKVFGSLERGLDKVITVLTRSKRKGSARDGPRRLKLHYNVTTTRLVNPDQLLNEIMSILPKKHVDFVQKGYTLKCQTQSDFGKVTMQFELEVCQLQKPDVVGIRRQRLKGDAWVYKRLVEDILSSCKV
# Chain of UniProt Q9GZY8 (Q9GZY8 whole entry, looked up): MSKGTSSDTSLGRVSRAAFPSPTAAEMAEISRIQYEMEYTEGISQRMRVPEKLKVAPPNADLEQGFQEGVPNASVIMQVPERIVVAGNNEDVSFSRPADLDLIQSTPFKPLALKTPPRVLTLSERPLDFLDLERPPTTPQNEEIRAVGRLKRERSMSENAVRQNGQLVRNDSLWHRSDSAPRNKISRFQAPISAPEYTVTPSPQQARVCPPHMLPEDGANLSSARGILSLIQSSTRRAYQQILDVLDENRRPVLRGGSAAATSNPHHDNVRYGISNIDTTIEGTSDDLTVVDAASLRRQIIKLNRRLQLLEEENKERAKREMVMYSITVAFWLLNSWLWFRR
# Chain of UniProt P51884 (P51884 whole entry, looked up): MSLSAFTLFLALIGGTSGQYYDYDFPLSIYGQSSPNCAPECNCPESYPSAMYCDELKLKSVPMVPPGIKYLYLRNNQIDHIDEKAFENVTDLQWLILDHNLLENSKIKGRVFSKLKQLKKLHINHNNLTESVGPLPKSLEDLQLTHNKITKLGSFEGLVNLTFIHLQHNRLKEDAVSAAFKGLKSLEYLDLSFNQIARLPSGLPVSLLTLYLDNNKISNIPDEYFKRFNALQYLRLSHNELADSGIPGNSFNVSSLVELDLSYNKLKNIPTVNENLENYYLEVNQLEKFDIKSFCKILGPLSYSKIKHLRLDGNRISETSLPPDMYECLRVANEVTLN
# Chain of UniProt Q9H3U5 (Q9H3U5 whole entry, looked up): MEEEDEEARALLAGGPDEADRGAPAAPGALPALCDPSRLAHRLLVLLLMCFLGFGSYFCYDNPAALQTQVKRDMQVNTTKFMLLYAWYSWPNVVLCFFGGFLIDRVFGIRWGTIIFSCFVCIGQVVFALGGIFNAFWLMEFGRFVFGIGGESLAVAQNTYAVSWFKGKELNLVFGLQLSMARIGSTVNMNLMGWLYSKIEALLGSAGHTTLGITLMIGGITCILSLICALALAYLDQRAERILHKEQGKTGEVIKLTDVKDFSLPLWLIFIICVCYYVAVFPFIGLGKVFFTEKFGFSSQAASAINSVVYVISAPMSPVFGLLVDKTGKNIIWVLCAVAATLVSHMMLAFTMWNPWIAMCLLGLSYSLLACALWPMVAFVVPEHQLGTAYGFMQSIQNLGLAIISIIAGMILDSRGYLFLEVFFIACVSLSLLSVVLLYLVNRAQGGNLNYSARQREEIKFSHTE
# Chain of UniProt P36507 (P36507 whole entry, looked up): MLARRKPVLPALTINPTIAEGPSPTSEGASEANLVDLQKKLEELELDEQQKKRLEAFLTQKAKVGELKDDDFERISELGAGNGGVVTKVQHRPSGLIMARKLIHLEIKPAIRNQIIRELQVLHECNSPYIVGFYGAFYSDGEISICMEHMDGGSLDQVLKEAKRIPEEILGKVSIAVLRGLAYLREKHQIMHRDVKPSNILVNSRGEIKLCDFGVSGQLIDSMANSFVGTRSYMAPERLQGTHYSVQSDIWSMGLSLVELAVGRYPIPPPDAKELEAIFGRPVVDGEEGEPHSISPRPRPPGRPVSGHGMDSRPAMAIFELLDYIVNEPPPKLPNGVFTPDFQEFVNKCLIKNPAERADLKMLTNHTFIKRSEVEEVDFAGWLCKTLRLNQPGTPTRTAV
# Chain of UniProt P13473 (P13473 whole entry, looked up): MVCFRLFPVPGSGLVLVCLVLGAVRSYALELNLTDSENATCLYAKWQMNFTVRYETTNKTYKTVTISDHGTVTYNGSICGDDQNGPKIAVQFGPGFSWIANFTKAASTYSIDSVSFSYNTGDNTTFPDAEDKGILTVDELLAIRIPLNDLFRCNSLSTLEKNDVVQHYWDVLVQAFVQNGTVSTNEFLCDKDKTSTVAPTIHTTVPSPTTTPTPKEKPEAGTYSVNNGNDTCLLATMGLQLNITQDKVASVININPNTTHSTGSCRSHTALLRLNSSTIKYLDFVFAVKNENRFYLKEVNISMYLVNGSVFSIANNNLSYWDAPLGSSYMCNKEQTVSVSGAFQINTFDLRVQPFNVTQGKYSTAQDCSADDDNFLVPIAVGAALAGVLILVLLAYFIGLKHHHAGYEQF
Target,log2 fold change [1],log2 fold change [2],log2 fold change [3],log2 fold change [4],log2 fold change [5],log2 fold change [6],log2 fold change [7],log2 fold change [8],log2 fold change [9],log2 fold change [10]
KIAA1324L (UniProt A8MWY0),0.036,-0.077,0.003,0.05,0.092,-0.068,0.003,-0.042,-0.03,0.064
LEO1 (UniProt Q8WVC0),0.132,0.108,0.194,-0.079,-0.006,0.007,-0.035,-0.039,-0.076,-0.045
LSS (UniProt P48449),0.293,0.073,-0.029,0.051,0.128,0.069,-0.005,0.081,0.005,0.089
MAP3K20 (UniProt Q9NYL2),0.014,-0.013,-0.009,0.043,-0.009,0.038,-0.011,-0.106,-0.046,-0.036
MAP2K2 (UniProt P36507),0.021,-0.005,0.05,-0.001,0.054,-0.005,-0.058,-0.029,-0.003,0.016
LMBRD1 (UniProt Q9NUN5),0.075,-0.055,0.211,-0.014,0.226,0.113,-0.051,-0.027,-0.142,0.033
IGFBP4 (UniProt P22692),-0.03,-0.14,0.023,0.093,-0.124,0.178,-0.051,-0.217,0.108,0.076
ITGA2B (UniProt P08514),-0.046,-0.051,0.023,0.06,-0.023,,0,-0.133,0.065,-0.13
MED1 (UniProt Q15648),-0.022,-0.011,-0.118,-0.001,0.04,0.043,-0.03,-0.043,0.016,-0.025
KIF11 (UniProt P52732),0.042,0.032,-0.106,-0.058,0.038,0.012,-0.168,0.011,-0.017,-0.158
LIMA1 isoform 4 (UniProt Q9UHB6),-0.015,-0.062,-0.039,0.069,0.038,-0.015,0.022,0.054,0,-0.039
ILRUN (UniProt Q9H6K1),-0.009,0.069,-0.033,0.027,0.075,0.043,-0.06,-0.063,0.028,0.041
LDAH isoform 2 (UniProt Q9H6V9),0.116,0.052,-0.101,-0.041,0.047,0,0.018,0,0.06,-0.006
LUM (UniProt P51884),-0.147,-0.043,0.095,0.039,0.063,,-0.057,-0.068,0.185,0.307
LEPROT (UniProt O15243),0.06,0.034,0.081,0.088,0.119,,,-0.058,-0.011,0.001
MARCKS (UniProt P29966),-0.033,-0.032,0.061,0.045,-0.026,0.048,0.119,0.025,0.01,0.118
MAPKAPK5 (UniProt Q8IW41),0.249 (active),-0.249,0.024,-0.087,0.019,0.052,0.043,0.025,-0.033,0.012
MARK2 (UniProt E9PC69),0.12,0.091,0.043,-0.042,0.115,-0.1,-0.014,-0.756 (active),-0.227,-0.126
MFF (UniProt Q9GZY8),0.02,-0.022,0.011,-0.024,0.107,0.057,-0.008,-0.062,0.007,0.032
KNTC1 (UniProt P50748),0.102,0.068,0.029,-0.039,0.019,0.034,-0.065,-0.012,0.001,-0.004
IPO13 (UniProt O94829),-0.045,-0.018,0.05,-0.037,0.025,0.021,-0.059,-0.033,0.013,-0.062
MELK (UniProt Q14680),0.067,-0.067,0.018,0.027,0.033,0.009,,0.031,-0.027,-0.086
MAP4 (UniProt P27816),0.003,-0.041,0.006,-0.009,-0.039,0.011,-0.007,-0.02,-0.025,0.015
LNPEP (UniProt Q9UIQ6),-0.005,-0.002,0.046,0.016,0.019,0.034,0.067,-0.008,-0.01,0.042
LAMP2 isoform 2 (UniProt P13473),-0.072,0.02,0.041,0.082,-0.022,0.088,,-0.007,0.018,0.049
MFSD1 isoform 6 (UniProt Q9H3U5),-0.011,0.011,0.006,0.029,-0.002,-0.009,0.018,0.014,0.059,0.084
MAPK12 (UniProt P53778),-0.039,-0.033,-0.093,-0.053,0.008,-0.074,0.073,0.003,0.087,0.024
MFN1 (UniProt Q8IWA4),-0.002,-0.026,0.042,0.001,0.07,0.347,-0.016,-0.015,0.025,-0.039
KEL (UniProt P23276),0.011,0.042,0.008,0.13,-0.005,0.147,-0.029,-0.067,-0.013,-0.001
